# This is part of a sample that, as a whole, favours compounds with a hit. Of some 83,000 tested, about 20% had one in any assay.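 Method: cells in 96-well plates; compound added at one concentration; 48 h incubation; percent growth measured; values under 10 scored active.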 Values without a mark were called inactive. Activity calls are given as the source filed them.
# Legend:
# Assay in all cases: NCI-60 one-dose screen, 48 h (100 = growth as untreated, 0 = no growth, -100 = all killed)
# Details in all cases: 10 µM unless noted
# SK-MEL-2 melanoma = system: SK-MEL-2 melanoma
# EKVX NSCLC = system: EKVX NSCLC
# SN12C renal = system: SN12C renal
# UO-31 renal = system: UO-31 renal
# TK-10 renal = system: TK-10 renal
# A498 renal = system: A498 renal
# CCRF-CEM leukemia = system: CCRF-CEM leukemia
# MOLT-4 leukemia = system: MOLT-4 leukemia
# SR leukemia = system: SR leukemia
# RPMI-8226 leukemia = system: RPMI-8226 leukemia
# OVCAR-8 ovarian = system: OVCAR-8 ovarian
# OVCAR-5 ovarian = system: OVCAR-5 ovarian
# OVCAR-4 ovarian = system: OVCAR-4 ovarian
# SK-OV-3 ovarian = system: SK-OV-3 ovarian
# IGROV1 ovarian = system: IGROV1 ovarian
# OVCAR-3 ovarian = system: OVCAR-3 ovarian
# HS 578T breast = system: HS 578T breast
# NCI/ADR-RES ovarian = system: NCI/ADR-RES ovarian
SMILES,growth (SK-MEL-2 melanoma),growth (EKVX NSCLC),growth (SN12C renal),growth (UO-31 renal),growth (TK-10 renal),growth (A498 renal),growth (CCRF-CEM leukemia),growth (MOLT-4 leukemia),growth (SR leukemia),growth (RPMI-8226 leukemia),growth (OVCAR-8 ovarian),growth (OVCAR-5 ovarian),growth (OVCAR-4 ovarian),growth (SK-OV-3 ovarian),growth (IGROV1 ovarian),growth (OVCAR-3 ovarian),growth (HS 578T breast),growth (NCI/ADR-RES ovarian)
Cc1ncc(CO)c(C(=O)O)c1O,89.7%,101%,97.6%,84.8%,81.2%,99.5%,121%,82.5%,86.8%,131%,104%,105%,103%,104%,107%,94.8%,102%,104%
C#CC(=O)/C=C/CCCCCCC#CC(=O)CCC(=O)C#CCCCCCC/C=C/C(=O)C#C,82.1%,25.4%,-24.5% (active),-90.7% (active),32.5%,93.4%,-45.5% (active),-32.2% (active),-34.8% (active),-31.6% (active),8.53% (active),57.7%,23.5%,91.8%,-39.5% (active),7.03% (active),47%,11%
COc1ccc2c(c1)OC(N)=C(C#N)C2c1ccc(F)c(F)c1 (stereo unspecified),32.9%,49.2%,54.7%,52.8%,70.5%,9.88% (active),14.9%,28.2%,12.2%,7.58% (active),33.9%,51.6%,73.6%,29%,53.5%,15.6%,35.7%,17.9%
C=CCOc1ccc(/C(Cl)=N/N=C(\Cl)c2cc(OC)c(OC)c(OC)c2)cc1,71.8%,88.7%,84.1%,68%,96.4%,76.8%,34%,30.8%,17%,70.3%,62.6%,97.5%,84.3%,64.7%,64%,77.1%,75.5%,77.6%
COc1ccccc1C(OC(C)=O)OC(C)=O,90.7%,99%,111%,89.9%,91.1%,113%,113%,103%,88.7%,101%,112%,112%,111%,104%,112%,106%,106%,100%
COC(=O)/C=C/C(=O)c1cc(C)cc(C)c1O,99.2%,95.9%,109%,88%,96.9%,105%,90.3%,89.8%,90%,104%,111%,98.9%,101%,104%,106%,102%,112%,99.5%
CCn1cc(C(=O)O)c(=O)c2cc(F)c(N3CCN(CC(=O)Nc4ccc(C(C)=O)cc4)CC3)cc21,92.8%,103%,98.9%,93.6%,89.3%,95.5%,98.7%,97.6%,91.9%,106%,100%,107%,113%,99.9%,102%,111%,101%,97.1%
CC(C)(C)OC(=O)N1CCN(CCn2cc(C(F)(F)F)c3c(Cl)ncnc32)CC1,44.5%,101%,71.9%,-80.8% (active),115%,103%,28.5%,23.4%,-17.8% (active),86.3%,-61.4% (active),108%,103%,96.9%,-69.5% (active),85.2%,82.5%,104%
Cc1cccc(CC(=O)c2ccccc2)n1,96.7%,79.2%,94.5%,81.5%,95.6%,74.3%,71.8%,90.5%,94.4%,89.4%,91.8%,83.8%,90%,92.2%,97%,105%,91%,75.7%
COc1cc(Br)c(-c2nc(-c3ccccc3)c(-c3ccccc3)n2Cc2ccccc2)cc1OC,44.8%,47.9%,66.5%,30.4%,62.3%,73.8%,54.3%,23.4%,47.3%,40.8%,55%,77.1%,48.6%,39.5%,49.4%,68.6%,88.7%,48.9%
[2H]c1nc(Nc2ncc(F)c(-c3cc(F)c4nc(C)n(C(C)C)c4c3)n2)c([2H])c([2H])c1CN1CCN(CC)CC1,70.5%,55%,47.8%,23.1%,35.1%,44.2%,27.2%,15.4%,11.7%,34.7%,74.3%,49.8%,66.1%,35.7%,39.1%,73.1%,29.9%,71%
CC12CCC3C(CCC4CC(O)CCC43C)C1C/C(=C/O)C(=O)O2 (stereo unspecified),104%,104%,104%,91%,89.4%,62.7%,92.6%,101%,96.1%,91.3%,104%,111%,134%,105%,105%,103%,98.4%,108%
O=C(O)c1ccc(-n2cc(/C=N/Nc3ccccc3F)c(-c3ccc(O)cc3)n2)cc1,91.5%,69.9%,103%,49.1%,102%,72.5%,41.5%,39.1%,73.6%,59.1%,88.4%,80.9%,94.8%,102%,81%,82.7%,92.4%,80%
O=S(c1ccccc1)c1ccc2nnnn2n1 (stereo unspecified),98.9%,101%,101%,73.1%,99%,86.6%,44.9%,83.8%,85.2%,95.7%,108%,110%,111%,114%,75.8%,83.8%,97.7%,106%
COc1cc(C(=O)NNC(=O)c2ccccc2C(=O)O)cc(OC)c1OC,49.3%,83.4%,40.9%,49%,72%,78.7%,5.04% (active),-5.79% (active),-10.9% (active),10.8%,39.5%,84.5%,77.7%,52%,50.2%,29%,67.8%,37.7%
Cc1nc(N)nc(SCc2ccccc2)c1Br,89.9%,85.7%,91.6%,54.7%,112%,63.4%,82.4%,63.7%,74.4%,81.1%,89.9%,111%,86.2%,84.2%,82.7%,107%,87.6%,95.9%
CCn1c(C)nc([N+](=O)[O-])c1Sc1nc(N)nc2nc[nH]c12,40.5%,38.9%,33%,37.5%,34.5%,57%,11.8%,14.3%,16.6%,3.41% (active),24.1%,31.7%,47.4%,5.32% (active),77.5%,24.5%,50.4%,25.5%
